Laboratory results from PubChem BioAssay AID1159580 (chemical genetic matrix, 2015).
About 2,000 (36%) of roughly 5,500 compounds were called active. Another 18% or so got no clear call; they are omitted. Cut-off read from the data, not from the text of the source: active = normalized growth mostly below about 0.91 (no sharp cut-off); inconclusive = no clear call, values can overlap the other calls; inactive = mostly above about 0.92. The list shows a part of the results.

Test: chemical genetic growth profiling, strain panel (AID 1159580);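 note: tested at 20 µM; growth read once vehicle control cultures reached saturation at 30 °C; 1 = growth at the plate median or of vehicle wells; lower values mean less growth of the strain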
Conditions: growth OD

Measured: normalized growth

O=C(O)c1cc(=O)c2c(OCC(O)COc3cccc4oc(C(=O)O)cc(=O)c34)cccc2o1
inactive: S. cerevisiae deletion strains, locus YKL009W, strain mrt4, active compounds read low 1.01 | S. cerevisiae deletion strains, locus YKL068W, active compounds read low 1.01 | S. cerevisiae deletion strains, locus YKL085W, strain MDH1 (second series), active compounds read low 1.03 | S. cerevisiae deletion strains, locus YKL085W, strain MDH1, active compounds read low 1.03 | S. cerevisiae deletion strains, locus YKL160W, strain elf1, active compounds read low 0.972 | S. cerevisiae deletion strains, locus YKL190W, strain CNB1, active compounds read low 1 | S. cerevisiae deletion strains, locus YKR001C, strain vps1, active compounds read low 1.02 | S. cerevisiae deletion strains, locus YKR026C, strain gcn3, active compounds read low 0.968 | S. cerevisiae deletion strains, locus YKR091W, strain srl3, active compounds read low 0.983 | S. cerevisiae deletion strains, locus YLL001W, strain dnm1, active compounds read low 0.935 | S. cerevisiae deletion strains, locus YLL026W, active compounds read low 0.991 | S. cerevisiae deletion strains, locus YLL041C, strain sdh2, active compounds read low 0.973 | S. cerevisiae deletion strains, locus YLR027C, strain aat2, active compounds read low 0.983 | S. cerevisiae deletion strains, locus YLR039C, strain RIC1, active compounds read low 1 | S. cerevisiae deletion strains, locus YLR058C, strain SHM2, active compounds read low 1.01 | S. cerevisiae deletion strains, locus YLR102C, strain apc9, active compounds read low 1.02 | S. cerevisiae deletion strains, locus YLR113W, strain HOG1, active compounds read low 0.998 | S. cerevisiae deletion strains, locus YLR221C, strain rsa3, active compounds read low 1.02 | S. cerevisiae deletion strains, locus YLR258W, strain gsy2, active compounds read low 0.983 | S. cerevisiae deletion strains, locus YLR262C, strain YPT6 (second series), active compounds read low 0.933 | S. cerevisiae deletion strains, locus YLR262C, strain YPT6, active compounds read low 1.05 | S. cerevisiae deletion strains, locus YLR268W, strain sec22, active compounds read low 1.04 | S. cerevisiae deletion strains, locus YLR320W, strain mms22, active compounds read low 0.985 | S. cerevisiae deletion strains, locus YLR330W, strain CHS5, active compounds read low 1.01 | S. cerevisiae deletion strains, locus YLR342W, strain FKS1 (second series), active compounds read low 1.01 | S. cerevisiae deletion strains, locus YLR342W, strain FKS1, active compounds read low 0.95 | S. cerevisiae deletion strains, locus YLR357W, strain rsc2, active compounds read low 1.01 | S. cerevisiae deletion strains, locus YLR370C, strain arc18, active compounds read low 0.974 | S. cerevisiae deletion strains, locus YLR371W, strain rom2, active compounds read low 1.02 | S. cerevisiae deletion strains, locus YLR384C, strain iki3, active compounds read low 0.961 | S. cerevisiae deletion strains, locus YLR418C, strain cdc73, active compounds read low 1.02 | S. cerevisiae deletion strains, locus YML016C, strain PPZ1, active compounds read low 1.01 | S. cerevisiae deletion strains, locus YML032C, strain rad52, active compounds read low 1.02 | S. cerevisiae deletion strains, locus YML120C, strain ndi1, active compounds read low 0.966 | S. cerevisiae deletion strains, locus YML124C, strain tub3, active compounds read low 1.01 | S. cerevisiae deletion strains, locus YMR058W, strain fet3, active compounds read low 0.967 | S. cerevisiae deletion strains, locus YMR078C, strain ctf18, active compounds read low 1.04 | S. cerevisiae deletion strains, locus YMR125W, strain sto1, active compounds read low 0.99 | S. cerevisiae deletion strains, locus YMR129W, active compounds read low 0.975 | S. cerevisiae deletion strains, locus YMR205C, strain PFK2, active compounds read low 0.982 | S. cerevisiae deletion strains, locus YMR223W, strain ubp8, active compounds read low 1.03 | S. cerevisiae deletion strains, locus YMR231W, strain pep5, active compounds read low 0.971 | S. cerevisiae deletion strains, locus YMR307W, strain GAS1, active compounds read low 1.09 | S. cerevisiae deletion strains, locus YNL067W, strain RPL9B, active compounds read low 1.01 | S. cerevisiae deletion strains, locus YNL071W, strain lat1, active compounds read low 0.989 | S. cerevisiae deletion strains, locus YNL128W, strain TEP1, active compounds read low 1.02 | S. cerevisiae deletion strains, locus YNL183C, strain NPR1, active compounds read low 0.952 | S. cerevisiae deletion strains, locus YNL209W, strain ssb2, active compounds read low 1.01 | S. cerevisiae deletion strains, locus YNL233W, strain BNI4, active compounds read low 1.02 | S. cerevisiae deletion strains, locus YNL248C, strain rpa49, active compounds read low 1 | S. cerevisiae deletion strains, locus YNL250W, strain rad50, active compounds read low 1.07 | S. cerevisiae deletion strains, locus YNL271C, strain bni1, active compounds read low 1.03 | S. cerevisiae deletion strains, locus YNL298W, strain CLA4, active compounds read low 1.01 | S. cerevisiae deletion strains, locus YNL307C, strain MCK1, active compounds read low 1.02 | S. cerevisiae deletion strains, locus YNL322C, strain KRE1 (second series), active compounds read low 0.953 | S. cerevisiae deletion strains, locus YNL322C, strain KRE1, active compounds read low 1.01 | S. cerevisiae deletion strains, locus YNR049C, strain mso1, active compounds read low 0.967 | S. cerevisiae deletion strains, locus YNR052C, strain pop2, active compounds read low 1.01 | S. cerevisiae deletion strains, locus YOL006C, strain TOP1, active compounds read low 1.01 | S. cerevisiae deletion strains, locus YOL012C, strain htz1 0.937 | S. cerevisiae deletion strains, locus YOL147C, strain pex11, active compounds read low 1.03 | S. cerevisiae deletion strains, locus YOR001W, strain rrp6, active compounds read low 0.936 | S. cerevisiae deletion strains, locus YOR061W, strain CKA2, active compounds read low 1.01 | S. cerevisiae deletion strains, locus YOR069W, strain VPS5, active compounds read low 1.01 | S. cerevisiae deletion strains, locus YOR070C, strain gyp1, active compounds read low 0.987 | S. cerevisiae deletion strains, locus YOR080W, strain dia2, active compounds read low 0.968 | S. cerevisiae deletion strains, locus YOR083W, strain WHI5, active compounds read low 0.961 | S. cerevisiae deletion strains, locus YOR106W, strain vam3, active compounds read low 0.957 | S. cerevisiae deletion strains, locus YOR136W, strain idh2, active compounds read low 1.03 | S. cerevisiae deletion strains, locus YOR144C, strain elg1, active compounds read low 1.02 | S. cerevisiae deletion strains, locus YOR184W, strain ser1, active compounds read low 1.03 | S. cerevisiae deletion strains, locus YOR231W, strain MKK1, active compounds read low 1 | S. cerevisiae deletion strains, locus YOR265W, strain rbl2, active compounds read low 0.984 | S. cerevisiae deletion strains, locus YOR270C, strain vph1, active compounds read low 0.946 | S. cerevisiae deletion strains, locus YOR290C, strain snf2, active compounds read low 1.02 | S. cerevisiae deletion strains, locus YOR316C, strain cot1, active compounds read low 1.03 | S. cerevisiae deletion strains, locus YPL051W, strain arl3, active compounds read low 0.99 | S. cerevisiae deletion strains, locus YPL055C, strain LGE1, active compounds read low 1.01 | S. cerevisiae deletion strains, locus YPL078C, strain atp4, active compounds read low 0.933 | S. cerevisiae deletion strains, locus YPL106C, strain sse1, active compounds read low 1 | S. cerevisiae deletion strains, locus YPL240C, strain hsp82, active compounds read low 1 | S. cerevisiae deletion strains, locus YPL241C, strain CIN2, active compounds read low 1.01 | S. cerevisiae deletion strains, locus YPL256C, strain CLN2, active compounds read low 1 | S. cerevisiae deletion strains, locus YPR119W, strain clb2, active compounds read low 1.03 | S. cerevisiae deletion strains, locus YPR141C, strain kar3, active compounds read low 1.03 | S. cerevisiae deletion strains, locus YPR163C, strain tif3, active compounds read low 1.02 | S. cerevisiae deletion strains, locus YPR167C, strain met16, active compounds read low 1.03 | S. cerevisiae deletion strains, strain wtn01, active compounds read low 0.999 | S. cerevisiae strains, strain wild type, active compounds read low 1.01
